About 8,800 targets were measured; listed, in parts, are those with a hit and a random draw of the rest. About 0.5% of all pairs of compound and target were hits.
Legend:
Assay in all cases: log2 fold change, soluble protein after heating vs DMSO (PISA); higher = thermal stabilisation; K562 lysate, 10 uM; active = over 0.2 and 3.5 SD of the protein, either way, in both replicates (recomputed)
nilotinib = compound: Cc1cn(-c2cc(NC(=O)c3ccc(C)c(Nc4nccc(-c5cccnc5)n4)c3)cc(C(F)(F)F)c2)cn1 [nilotinib]
Procedure, shortened: (§1)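 The values are log-two fold changes in thermal stability compared with solvent controls and come from duplicates. They were obtained by TMTpro 16plex LC-MS/MS, with channel sums equalised, on the supernatant after 21,000xg for 90 min. That supernatant came from crude K562 extract at 1 mg/mL protein treated with 10 μM compound for 30 min, heated for 3 min across 48°C-58°C, pooled and brought to 0.5% NP-40 at 4°C.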

[1] = compound: Cc1nc(Nc2n[nH]c3c2CN(C(=O)N[C@H](CN(C)C)c2ccccc2)C3(C)C)c2sccc2n1
Procedure, shortened: as §1

dasatinib = compound: Cc1nc(Nc2ncc(C(=O)Nc3c(C)cccc3Cl)s2)cc(N2CCN(CCO)CC2)n1 [dasatinib]
Procedure, shortened: as §1

[2] = compound: Cc1ncc(-c2ccnc(Nc3ccc(S(C)(=O)=O)cc3)n2)n1C(C)C
Procedure, shortened: as §1

[3] = compound: Cn1cc(-c2ccc3c(c2)CCN3C(=O)Cc2cccc(C(F)(F)F)c2)c2c(N)ncnc21
Procedure, shortened: as §1

quisinostat = compound: Cn1cc(CNCC2CCN(c3ncc(C(=O)NO)cn3)CC2)c2ccccc21 [quisinostat]
Procedure, shortened: as §1

tipifarnib = compound: Cn1cncc1[C@@](N)(c1ccc(Cl)cc1)c1ccc2c(c1)c(-c1cccc(Cl)c1)cc(=O)n2C [tipifarnib]
Procedure, shortened: as §1

[4] = compound: NC(=O)Nc1cc(-c2cccc(F)c2)sc1C(=O)N[C@H]1CCCNC1
Procedure, shortened: as §1

[5] = compound: NC(=O)c1cnc(N[C@@H]2CCCC[C@@H]2N)nc1Nc1cccc(-n2nccn2)c1
Procedure, shortened: as §1

[6] = compound: NC1(c2ccc(-c3nc4ccn5c(=O)[nH]nc5c4cc3-c3ccccc3)cc2)CCC1
Procedure, shortened: as §1

Measured: log2 fold change

TAF6L (UniProt Q9Y6J9)
inactive: nilotinib -0.023 | [1] 0.012 | dasatinib -0.118 | [2] 0.021 | [3] 0.056 | quisinostat 0.018 | tipifarnib -0.032 | [4] 0.094 | [5] 0.028 | [6] 0.034

SLC25A25 isoform 3 (UniProt Q6KCM7)
UniProt Q6KCM7, sequence (Q6KCM7 whole entry, looked up): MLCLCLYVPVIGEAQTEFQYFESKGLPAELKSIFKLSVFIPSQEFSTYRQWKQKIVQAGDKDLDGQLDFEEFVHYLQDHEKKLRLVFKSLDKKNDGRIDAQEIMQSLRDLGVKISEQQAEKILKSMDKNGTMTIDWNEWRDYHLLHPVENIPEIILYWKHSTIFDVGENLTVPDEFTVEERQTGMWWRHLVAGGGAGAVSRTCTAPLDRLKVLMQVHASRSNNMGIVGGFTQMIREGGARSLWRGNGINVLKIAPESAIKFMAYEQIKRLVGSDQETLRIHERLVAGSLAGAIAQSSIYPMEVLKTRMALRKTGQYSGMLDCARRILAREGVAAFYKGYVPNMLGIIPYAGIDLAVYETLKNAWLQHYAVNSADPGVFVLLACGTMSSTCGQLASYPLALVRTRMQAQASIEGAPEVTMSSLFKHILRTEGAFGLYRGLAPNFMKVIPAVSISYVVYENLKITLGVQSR
inactive: nilotinib 0.027 | [1] -0.015 | dasatinib 0.03 | [2] -0.063 | [3] 0.031 | quisinostat -0.038 | tipifarnib -0.006 | [4] 0.021 | [5] 0.007 | [6] -0.025

SLC25A38 (UniProt Q96DW6)
UniProt Q96DW6, sequence (Q96DW6 whole entry, looked up): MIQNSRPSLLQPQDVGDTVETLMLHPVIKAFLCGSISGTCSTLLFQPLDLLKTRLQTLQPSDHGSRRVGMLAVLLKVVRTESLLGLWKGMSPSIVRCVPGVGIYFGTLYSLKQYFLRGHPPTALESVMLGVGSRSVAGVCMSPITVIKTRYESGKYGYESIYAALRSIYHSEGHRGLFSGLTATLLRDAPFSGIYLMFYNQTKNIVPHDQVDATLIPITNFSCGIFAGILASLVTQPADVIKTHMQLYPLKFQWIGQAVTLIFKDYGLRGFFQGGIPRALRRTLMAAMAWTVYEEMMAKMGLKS
inactive: nilotinib -0.097 | [1] -0.142 | dasatinib 0.015 | [2] -0.171 | [3] 0.15 | quisinostat -0.068 | tipifarnib -0.061 | [4] -0.019 | [5] -0.138 | [6] 0.06

SPATA5 (UniProt Q8NB90)
inactive: nilotinib 0.001 | [1] 0.006 | dasatinib -0.052 | [2] -0.002 | [3] 0.011 | quisinostat -0.023 | tipifarnib -0.002 | [4] 0.03 | [5] 0.001 | [6] -0.064

SNCA (UniProt P37840)
inactive: nilotinib 0.148 | [1] 0.075 | dasatinib 0.128 | [2] -0.032 | [3] 0.019 | quisinostat -0.031 | tipifarnib 0.159 | [4] -0.112 | [5] -0.049 | [6] 0

SULT1A1 (UniProt P50225)
UniProt P50225, sequence (P50225 whole entry, looked up): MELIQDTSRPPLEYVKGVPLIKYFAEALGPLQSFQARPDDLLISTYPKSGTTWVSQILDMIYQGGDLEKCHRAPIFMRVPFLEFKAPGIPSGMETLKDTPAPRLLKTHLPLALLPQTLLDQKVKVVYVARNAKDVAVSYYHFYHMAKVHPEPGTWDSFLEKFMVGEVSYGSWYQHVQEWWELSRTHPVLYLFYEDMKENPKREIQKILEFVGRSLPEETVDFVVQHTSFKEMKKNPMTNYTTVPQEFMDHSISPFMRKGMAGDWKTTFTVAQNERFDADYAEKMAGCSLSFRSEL
inactive: nilotinib 0.029 | [1] -0.074 | dasatinib 0.009 | [2] -0.028 | [3] -0.007 | quisinostat -0.006 | tipifarnib -0.043 | [4] 0.047 | [5] 0.007 | [6] -0.021

SMC1B isoform 3 (UniProt Q8NDV3)
UniProt Q8NDV3, sequence (Q8NDV3 whole entry, looked up): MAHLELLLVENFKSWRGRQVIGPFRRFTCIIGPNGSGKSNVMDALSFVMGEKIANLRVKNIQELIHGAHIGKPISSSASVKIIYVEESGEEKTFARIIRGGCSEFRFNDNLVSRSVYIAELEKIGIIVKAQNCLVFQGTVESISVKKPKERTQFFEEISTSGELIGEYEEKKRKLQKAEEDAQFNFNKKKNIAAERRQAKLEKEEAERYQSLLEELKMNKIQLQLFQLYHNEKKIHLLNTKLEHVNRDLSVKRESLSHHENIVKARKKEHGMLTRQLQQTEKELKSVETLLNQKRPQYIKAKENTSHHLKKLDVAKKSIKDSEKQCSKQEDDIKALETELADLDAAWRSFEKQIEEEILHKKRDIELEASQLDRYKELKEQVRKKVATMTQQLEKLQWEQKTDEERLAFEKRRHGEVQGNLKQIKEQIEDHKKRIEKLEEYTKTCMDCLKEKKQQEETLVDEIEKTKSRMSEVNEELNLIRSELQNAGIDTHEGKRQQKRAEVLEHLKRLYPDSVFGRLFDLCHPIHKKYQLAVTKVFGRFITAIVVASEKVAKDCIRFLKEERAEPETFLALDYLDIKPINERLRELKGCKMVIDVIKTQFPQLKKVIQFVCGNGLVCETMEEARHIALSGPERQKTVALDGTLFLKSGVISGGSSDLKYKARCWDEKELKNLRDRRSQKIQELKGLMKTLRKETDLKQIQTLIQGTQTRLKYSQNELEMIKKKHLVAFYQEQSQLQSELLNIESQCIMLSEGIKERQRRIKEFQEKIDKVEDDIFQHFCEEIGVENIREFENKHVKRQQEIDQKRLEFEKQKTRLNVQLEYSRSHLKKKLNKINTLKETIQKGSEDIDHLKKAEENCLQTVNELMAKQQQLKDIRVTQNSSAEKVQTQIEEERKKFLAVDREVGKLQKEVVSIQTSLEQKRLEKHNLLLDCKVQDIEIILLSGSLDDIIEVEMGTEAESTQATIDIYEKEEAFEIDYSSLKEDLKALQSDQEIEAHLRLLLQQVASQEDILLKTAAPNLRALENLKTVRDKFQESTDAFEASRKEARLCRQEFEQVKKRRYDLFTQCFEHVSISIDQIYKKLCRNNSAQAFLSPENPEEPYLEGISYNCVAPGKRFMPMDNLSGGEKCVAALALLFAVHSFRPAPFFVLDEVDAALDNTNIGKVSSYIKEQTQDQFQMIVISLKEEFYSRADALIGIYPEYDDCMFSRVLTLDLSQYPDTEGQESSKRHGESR
inactive: nilotinib 0.022 | [1] -0.041 | dasatinib -0.004 | [2] 0.023 | [3] 0.016 | quisinostat 0.004 | tipifarnib 0.008 | [4] -0.014 | [5] -0.005 | [6] -0.055

SLC19A1 (UniProt P41440)
inactive: nilotinib -0.026 | [1] 0.014 | dasatinib 0.019 | [2] -0.032 | [3] -0.017 | quisinostat -0.077 | tipifarnib -0.01 | [4] -0.015 | [5] -0.027 | [6] -0.004

SNAPC2 (UniProt Q13487)
inactive: nilotinib 0.066 | [1] 0 | dasatinib -0.24 | [2] -0.067 | [3] -0.122 | quisinostat -0.021 | tipifarnib -0.106 | [4] 0.029 | [6] 0

SNUPN (UniProt O95149)
active: [6] -0.482
inactive: nilotinib -0.007 | [1] -0.013 | [2] 0.005 | quisinostat 0.128 | tipifarnib -0.015 | [4] 0.042 | [5] -0.115

SMPD2 (UniProt O60906)
inactive: dasatinib -0.169 | [3] -0.102 | [5] 0.029 | [6] 0.069

SPAG1 (UniProt Q07617)
inactive: quisinostat -0.037 | [4] 0.007 | [5] 0.164

SMIM1 (UniProt B2RUZ4)
UniProt B2RUZ4, sequence (B2RUZ4 whole entry, looked up): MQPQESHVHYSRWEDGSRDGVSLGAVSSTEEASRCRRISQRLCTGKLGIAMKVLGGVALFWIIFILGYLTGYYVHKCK
active: [6] -0.418
inactive: nilotinib 0.056 | [1] 0.05 | [2] 0.195 | quisinostat 0.168 | tipifarnib 0.039 | [4] -0.055 | [5] -0.188

SSX5 isoform 2 (UniProt O60225)
inactive: nilotinib 0.008 | [1] -0.018 | [2] 0.064 | tipifarnib 0.061 | [5] 0.026 | [6] 0.15

STK26 isoform 3 (UniProt Q9P289)
inactive: dasatinib 0.181 | [3] -0.028 | quisinostat 0.093 | [4] 0.203

SYK (UniProt P43405)
inactive: nilotinib 0.02 | [1] -0.031 | dasatinib -0.067 | [2] 0 | [3] 0.01 | quisinostat -0.077 | tipifarnib -0.002 | [4] -0.095 | [6] -0.064

SORBS3 (UniProt O60504)
inactive: dasatinib 0.005 | [3] -0.019 | quisinostat -0.088 | [4] 0.022 | [5] 0.036 | [6] -0.019

SLCO4A1 (UniProt Q96BD0)
inactive: nilotinib -0.006 | [1] 0.044 | [2] 0.008 | tipifarnib 0.076

STK3 isoform 2 (UniProt Q13188)
UniProt Q13188, sequence (Q13188 whole entry, looked up): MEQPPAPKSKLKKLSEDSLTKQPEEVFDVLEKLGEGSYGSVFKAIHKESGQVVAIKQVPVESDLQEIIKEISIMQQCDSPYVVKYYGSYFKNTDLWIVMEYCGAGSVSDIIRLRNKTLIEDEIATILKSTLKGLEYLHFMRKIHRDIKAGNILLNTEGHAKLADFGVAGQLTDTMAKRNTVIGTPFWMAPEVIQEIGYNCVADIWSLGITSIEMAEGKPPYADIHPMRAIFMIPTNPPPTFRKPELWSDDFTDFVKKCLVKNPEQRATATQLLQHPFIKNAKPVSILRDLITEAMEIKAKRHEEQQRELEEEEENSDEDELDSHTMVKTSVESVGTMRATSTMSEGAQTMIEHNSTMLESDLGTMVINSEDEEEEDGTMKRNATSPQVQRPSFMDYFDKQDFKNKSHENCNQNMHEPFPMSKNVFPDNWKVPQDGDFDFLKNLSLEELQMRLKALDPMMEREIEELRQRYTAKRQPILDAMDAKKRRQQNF
inactive: nilotinib 0.015 | [1] 0.274 | dasatinib 0.132 | [2] 0.179 | [3] 0.276 | quisinostat -0.077 | tipifarnib -0.014 | [5] 0.108 | [6] -0.01

STK17B (UniProt O94768)
UniProt O94768, sequence (O94768 whole entry, looked up): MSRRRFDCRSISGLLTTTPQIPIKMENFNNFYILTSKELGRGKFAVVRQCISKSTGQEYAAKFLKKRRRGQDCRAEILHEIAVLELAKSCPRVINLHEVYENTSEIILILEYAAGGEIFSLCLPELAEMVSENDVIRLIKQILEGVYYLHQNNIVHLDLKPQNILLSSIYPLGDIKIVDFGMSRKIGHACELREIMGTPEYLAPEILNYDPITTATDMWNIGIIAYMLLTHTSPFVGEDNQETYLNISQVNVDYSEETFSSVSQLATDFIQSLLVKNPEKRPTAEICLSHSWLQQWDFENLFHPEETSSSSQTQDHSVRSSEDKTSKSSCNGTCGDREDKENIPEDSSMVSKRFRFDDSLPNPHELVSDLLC
inactive: nilotinib -0.006 | [1] -0.022 | dasatinib -0.063 | [2] -0.197 | [3] 0.065 | quisinostat -0.255 | tipifarnib -0.08 | [4] 0.634 | [6] -0.021

STAU1 isoform 3 (UniProt O95793)
inactive: nilotinib -0.051 | [1] -0.024 | [2] -0.023 | quisinostat -0.11 | tipifarnib 0.032 | [4] 0.088 | [6] -0.047

SNAP23 isoform 2 (UniProt O00161)
UniProt O00161, sequence (O00161 whole entry, looked up): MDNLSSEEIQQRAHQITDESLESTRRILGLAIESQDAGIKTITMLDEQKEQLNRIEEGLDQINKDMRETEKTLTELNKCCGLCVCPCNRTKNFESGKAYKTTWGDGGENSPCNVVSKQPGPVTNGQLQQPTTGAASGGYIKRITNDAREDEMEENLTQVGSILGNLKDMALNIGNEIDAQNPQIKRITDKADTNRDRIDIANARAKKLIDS
inactive: nilotinib 0.011 | [1] -0.041 | [2] -0.054 | tipifarnib -0.016 | [5] 0.046 | [6] -0.116

SPPL2A (UniProt Q8TCT8)
inactive: quisinostat -0.21 | [4] 0.046 | [5] 0 | [6] -0.072

SZT2 (UniProt Q5T011)
inactive: nilotinib -0.03 | [1] 0.434 | dasatinib 0.04 | [2] 0.02 | [3] -0.122 | tipifarnib -0.019 | [5] -0.009 | [6] -0.046

SPA17 (UniProt Q15506)
inactive: dasatinib -0.065 | [3] -0.041 | quisinostat 0.003 | [4] -0.015 | [5] 0.042

SLC25A44 (UniProt Q96H78)
UniProt Q96H78, sequence (Q96H78 whole entry, looked up): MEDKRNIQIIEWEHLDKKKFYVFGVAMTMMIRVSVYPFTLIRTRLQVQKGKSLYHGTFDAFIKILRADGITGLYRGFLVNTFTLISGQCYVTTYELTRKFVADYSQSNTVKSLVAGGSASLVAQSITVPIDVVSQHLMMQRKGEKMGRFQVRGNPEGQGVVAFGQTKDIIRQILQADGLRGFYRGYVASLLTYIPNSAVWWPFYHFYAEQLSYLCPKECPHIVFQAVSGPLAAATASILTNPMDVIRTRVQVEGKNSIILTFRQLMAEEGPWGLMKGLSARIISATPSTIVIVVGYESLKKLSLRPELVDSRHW
active: dasatinib -0.539
inactive: [3] -0.162 | quisinostat -0.025 | [4] 0.044 | [5] 0.005 | [6] 0.363

SOX5 (UniProt P35711)
inactive: dasatinib -0.035 | [3] -0.095 | quisinostat 0.027 | [4] -0.03 | [5] -0.186 | [6] -0.004

STN1 (UniProt Q9H668)
inactive: nilotinib -0.149 | [1] -0.071 | [2] 0.034 | quisinostat -0.104 | tipifarnib 0.005 | [4] 0.156 | [5] 0.032 | [6] 0.02

SLC30A6 isoform 2 (UniProt Q6NXT4)
inactive: nilotinib -0.029 | [1] 0.118 | [2] -0.067 | quisinostat -0.048 | tipifarnib -0.071 | [4] 0.093 | [5] 0.012 | [6] -0.096

SH3BP2 isoform 4 (UniProt P78314)
inactive: dasatinib -0.027 | [3] -0.107 | quisinostat -0.111 | [4] 0.019 | [5] 0.141 | [6] 0.048

SLC41A1 (UniProt Q8IVJ1)
inactive: nilotinib -0.009 | [1] 0.012 | [2] 0.07 | quisinostat 0.23 | tipifarnib -0.02 | [4] -0.003 | [5] 0.014 | [6] 0.055

SNIP1 (UniProt Q8TAD8)
inactive: nilotinib -0.1 | [1] 0.037 | [2] -0.078 | tipifarnib -0.149

SLC35A3 isoform 2 (UniProt Q9Y2D2)
inactive: nilotinib 0.02 | [1] -0.001 | [2] -0.049 | quisinostat -0.241 | tipifarnib 0.069 | [4] 0 | [5] 0.019 | [6] 0.056

SLC12A6 isoform 2 (UniProt Q9UHW9)
inactive: dasatinib -0.072 | [3] 0.206 | quisinostat -0.011 | [4] -0.055 | [5] -0.043 | [6] 0.039

SIN3B (UniProt O75182)
UniProt O75182, sequence (O75182 whole entry, looked up): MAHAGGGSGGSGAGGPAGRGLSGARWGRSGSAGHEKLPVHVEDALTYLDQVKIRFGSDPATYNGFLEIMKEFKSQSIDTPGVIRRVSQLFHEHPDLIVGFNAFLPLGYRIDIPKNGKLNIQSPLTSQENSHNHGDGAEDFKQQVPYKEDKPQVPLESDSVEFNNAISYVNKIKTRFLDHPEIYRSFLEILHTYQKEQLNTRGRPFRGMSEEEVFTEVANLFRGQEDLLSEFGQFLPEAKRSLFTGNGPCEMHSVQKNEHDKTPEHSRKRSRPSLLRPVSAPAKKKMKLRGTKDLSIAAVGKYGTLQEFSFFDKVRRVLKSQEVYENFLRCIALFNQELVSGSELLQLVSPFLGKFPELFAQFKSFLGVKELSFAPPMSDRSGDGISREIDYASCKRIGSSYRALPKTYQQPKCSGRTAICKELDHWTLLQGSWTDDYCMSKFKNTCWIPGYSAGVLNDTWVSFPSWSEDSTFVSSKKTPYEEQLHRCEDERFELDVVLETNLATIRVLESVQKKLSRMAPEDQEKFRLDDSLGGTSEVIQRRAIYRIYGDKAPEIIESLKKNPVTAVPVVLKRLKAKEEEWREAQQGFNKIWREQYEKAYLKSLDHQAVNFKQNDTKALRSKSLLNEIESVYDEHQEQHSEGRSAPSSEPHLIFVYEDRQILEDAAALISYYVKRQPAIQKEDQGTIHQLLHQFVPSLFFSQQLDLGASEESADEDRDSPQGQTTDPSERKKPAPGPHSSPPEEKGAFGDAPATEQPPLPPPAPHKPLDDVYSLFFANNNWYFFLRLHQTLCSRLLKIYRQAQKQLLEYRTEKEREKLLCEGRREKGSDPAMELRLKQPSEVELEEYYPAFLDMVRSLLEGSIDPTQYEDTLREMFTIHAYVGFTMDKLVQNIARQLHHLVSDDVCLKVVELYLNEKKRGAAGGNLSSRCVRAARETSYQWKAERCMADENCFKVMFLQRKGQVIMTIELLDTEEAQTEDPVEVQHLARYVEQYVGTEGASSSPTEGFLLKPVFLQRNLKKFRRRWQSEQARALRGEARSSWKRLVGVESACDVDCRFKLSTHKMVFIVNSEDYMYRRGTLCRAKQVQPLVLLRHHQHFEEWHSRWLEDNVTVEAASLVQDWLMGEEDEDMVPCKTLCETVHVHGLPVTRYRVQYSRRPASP
active: nilotinib 1.42
inactive: [1] -0.15 | [2] 0.839 | quisinostat -0.079 | tipifarnib 0.086 | [4] 0.077

SRGN (UniProt P10124)
inactive: dasatinib 0.003 | [3] -0.062 | quisinostat -0.026 | [4] 0 | [5] 0 | [6] -0.086

SLC39A13 (UniProt Q96H72)
inactive: [6] -0.018

SRC isoform 2 (UniProt P12931)
inactive: [3] -0.023 | [5] 0.015 | [6] 0.012

SHB (UniProt Q15464)
inactive: dasatinib 0.05 | [3] 0.004 | quisinostat 0.072 | [4] -0.026 | [5] -0.02 | [6] -0.01

TAOK2 isoform 2 (UniProt Q9UL54)
inactive: nilotinib 0.109 | [1] 0.013 | [2] -0.01 | tipifarnib 0.031

SLC22A18 (UniProt Q96BI1)
inactive: quisinostat -0.027 | [4] -0.032 | [5] 0.029 | [6] 0.007

STK17A (UniProt Q9UEE5)
inactive: nilotinib 0.076 | [1] 0.188 | [2] 0.249 | tipifarnib -0.387

Reference: the supplement of paper PMC10849652
